“And” between values parts separate entries of the source, which are not always exact repeats. Equal entries are not always repeated. The whole screen tested about 420,000 compounds, of which about 64,000 (15%) were called active. Inconclusive results (about 27%) are left out. Calls follow the shape of the dose curve; as a rule, active = well fitted inhibition curve with a large enough effect; inconclusive = small, poorly fitted or top-dose-only effect; inactive = flat fitted curve, though single readings scatter. These entries were drawn from the full list. Entries that show only a call come without a potency. Some compounds were tested as several samples or in several runs, with calls that do not always agree.
Assay: qHTS for Inhibitors of human tyrosyl-DNA phosphodiesterase 1 (TDP1): qHTS in cells in absence of CPT; also: nearly all actives have a fitted effect of over 55% in size
Settings: DT40 Tdp1-/- hTDP1 cells, no CPT, ATP luminescence, 48 h; activity change, negative = growth inhibition: at 46.2 µM (top of the series)
Outline: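 Stably hTDP1-transfected Tdp1-null chicken DT40 cells were treated with library compounds minus camptothecin and grown for at least 48 hr at 37 °C, after which cellular ATP was quantified by luminescence.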
Potency is read from the fitted curve at half-maximal effect.

| SMILES | Potency |
| --- | --- |
| CC(C)C(=O)Nc1cccc(NC(=O)c2ccc([N+](=O)[O-])cc2Cl)c1 | inactive |
| C/C(=N\NC(=O)C(N)=O)c1ccc2c(c1)OCCO2 | inactive |
| COc1ccc(N2C(=O)CN=C2Nc2cccc(C)c2C)cc1OC | inactive |
| COCCCNC(=O)/C(C#N)=C/c1c(N2CCCCCC2)nc2ccccn2c1=O | inactive |
| O=C(CSc1ccc(-c2ccc(-n3cccn3)cc2)nn1)Nc1ccc([N+](=O)[O-])cc1 | inactive |
| CC(N)C12CC3CC(CC(O)(C3)C1)C2 (centres undefined) | inactive |
| CC(C)Cc1ccc(-c2cc3nc(NCc4cccc(Cl)c4)ccn3n2)cc1 | 18.4 µM (active) |
| CCc1nc(SCC(=O)NNC(=O)c2ccc(C)cc2)c2ccccc2n1 | inactive |
| CCc1nnc(NC(=O)c2sc3nc(C)cc(COC)c3c2N)s1 | inactive |
| CC(Sc1nncn1C)C(=O)Nc1cc(C(F)(F)F)ccc1N1CCOCC1 (centres undefined) | inactive |
| COc1ccc2c(c1)N(C)/C(=C1/SC(=S)N(NC(C)=O)C1=O)S2 | inactive |
| CCOc1ccc(NC(=O)CCS(=O)(=O)c2ccc3c(c2)CCCN3C(=O)CC)cc1 | inactive |
| COc1ccc2c(c1)CC[C@@H]1[C@@H]2CC[C@]2(C)C(=O)CC[C@@H]12 | inactive |
| Cc1ccccc1C1CC(c2cccs2)=NN1S(C)(=O)=O (centres undefined) | inactive |
| O=C(Nc1ccccc1Cl)N1CCN(c2ccc3nncn3n2)CC1 | inactive |
| O=C(c1cccc(C(=O)N2CCc3ccccc32)n1)N1CCc2ccccc21 | inactive |
| CCC(C)Sc1nc2c(c(=O)[nH]c(=O)n2C)n1CC(O)COc1cccc2ccccc12 (centres undefined) | 29.1 µM (active) |
| Cc1cc(C)cc(NC(=O)C(c2ccccc2)N2CCN(CC(=O)N3CCCC3)CC2)c1 (centres undefined) | inactive |
| Cc1ccc(CNCc2ccc3c(c2)OCO3)c(C)c1 | inactive |
| COc1ccc(NS(=O)(=O)c2ccc(NC(=O)C(C)(C(F)(F)F)C(F)(F)F)cc2)nn1 | inactive |
| Cc1ccc(C(CNC(=O)Nc2cccc(C)c2)N2CCN(C)CC2)cc1 (centres undefined) | inactive |
| CN/C(=C\[N+](=O)[O-])NCCSCc1csc(CN(C)C)n1 | inactive |

| SMILES | Potency |
| --- | --- |
| CCOC(=O)C1CCc2nc3ccccc3c(=O)n21 (centres undefined) | inactive |
| CC1(C(=O)NS(=O)(=O)c2cccc(F)c2)CCN1C(=O)c1cccc2ccccc12 (centres undefined) | inactive |
| Clc1ccc(C2CC(c3cccs3)n3ncnc3N2)cc1Cl (centres undefined) | inactive |
| CN1CCC(N(C)C(=O)c2ccc(Cl)c(S(=O)(=O)Nc3ccc(Cl)cc3)c2)CC1 | inactive |
| CCOC(=O)c1ccc(-n2c(CCC(=O)O)ccc2-c2ccccc2)cc1 | inactive |
| Cc1cc(C)cc(C(=O)NC2C(=O)N3C(C(=O)O)=C(CSc4nnc(C)s4)CSC23)c1 (centres undefined) | inactive |
| CCCCNC(=O)c1onc(CSc2cccc(OC)c2)c1C(=O)O | inactive |
| O=C(CSC1CC(=O)N(CCc2ccccc2)C1=O)Nc1ccc(Cl)cc1 (centres undefined) | inactive |
| O=C(COc1cccnc1[N+](=O)[O-])Nc1ccc(Cl)cc1F | inactive |
| CCCCCCCCn1c2c(c(=N)c3c1CCC3)CCCC2 | 1.03 µM (active) |
| CSc1ccccc1C(=O)NCc1ccccc1 | inactive |
| Cc1ccc(S(=O)(=O)N2CCN(c3nc(-n4cnc5ccccc54)nc4ccccc34)CC2)cc1 | inactive |
| COc1cccc(CNC(=O)c2ccc3c(Cl)c4c(nc3c2)CCCC4)c1 | 23.1 µM (active) |
| Cc1ccccc1NC(=O)c1ccccc1NS(=O)(=O)c1cccc2cccnc12 | inactive |
| CN1CCc2ccccc2C1Cc1ccccc1NC(=O)c1sc2ccccc2c1Cl (centres undefined) | 6.51 µM (active) |
| Cc1ccc(N2CCN(C(=O)CCc3c(C)nc4c(c3C)c(=O)n(C)c(=O)n4C)CC2)c(C)c1 | inactive |
| CC(C)n1c(=S)[nH]c2cc(C(F)(F)F)ccc21 | 16.4 µM (active) |
| COc1ccc(NS(=O)(=O)c2ccc(N3CCOCC3)c(NC(=O)/C=C/C(=O)O)c2)cc1 | inactive |
| CCCc1cc(=O)[nH]c(SCC(=O)N2C(C)CCCC2C)n1 (centres undefined) | inactive |
| COc1cc2c(cc1OC)C(c1ccc(C)o1)CC(=O)N2 (centres undefined) | inactive |
| COc1cc(/C=N/Nc2nc3ccccc3s2)ccc1O | 1.3 µM (active) |
| Cc1ccc(C(=O)CCC(=O)N(C)CC(=O)Nc2c(Cl)cccc2Cl)cc1 | inactive |

| SMILES | Potency |
| --- | --- |
| O=C(COC(=O)c1ccc(S(=O)(=O)N2CCCCCC2)cc1)Nc1ccccc1C(F)(F)F | inactive |
| CCN(CC)CCOCCOc1ccc(Cl)c2ccccc12 | 16.4 µM (active) |
| O=C(c1cccc(Br)c1)N1CCN(Cc2cc(=O)n3nc(-c4ccccc4)sc3n2)CC1 | inactive |
| CC(=O)c1cccc(-n2nnnc2SCC(=O)NNC(=O)C2CCCCC2)c1 | inactive |
| COC(=O)c1ccc(NC(=O)CSc2nnc(C3CC3)n2C)cc1 | inactive |
| CCc1ccccc1N1C(=O)CN(S(=O)(=O)CC)CC1(C)C(=O)NC1CCCCC1 (centres undefined) | inactive |
| CCc1c(O)nc(SCC(=O)N2CCCCC2)n(-c2ccccc2C)c1=O | inactive |
| COC(=O)CC1C(C)(C)C(OC(C)=O)C2CC3=C4CC(=O)OC(c5ccoc5)[C@]4(C)CCC3[C@@]1(C)C2=O (some centres undefined) | inactive |
| Cn1c(-c2ccc(F)cc2)cnc1SCC(=O)NNC(=O)Cc1ccccc1 | inactive |
| COc1ccc(CNc2nc3c(c(=O)[nH]c(=O)n3C)n2Cc2ccccc2)cc1 | inactive |
| O=C(NCc1ccccc1)C1CNCC(C(=O)NCc2ccccc2)C1 (centres undefined) | inactive |
| CCCNC(=O)C1(C)CCN(Cc2ccc(Cl)c(Cl)c2)C1 (centres undefined) | 20.6 µM (active) |
| CCN(CC)Cc1c(C(=O)N/N=C/c2cccc(OCc3ccc(F)cc3)c2)nnn1-c1nonc1N | inactive |
| CCOc1ccc(S(=O)(=O)N(CC(=O)O)c2ccccc2)cc1 | inactive |
| Cc1ccc(C)c(N(CC(=O)NCc2ccco2)C(=O)CCC(=O)Nc2ccccn2)c1 | inactive |
| O=C(NCc1ccccc1)c1ccc(CNc2c(N3CCCC3)c(=O)c2=O)cc1 | inactive |
| COc1ccc(-c2noc(CSc3ccc(C)cc3)n2)cc1 | inactive |
| Cc1ccc(C)c(NC(=O)CSc2nc3c(oc4ccccc43)c(=O)n2-c2ccccc2)c1 | 10.3 µM (active) |
| CCCS(=O)(=O)C(=C1Nc2ccccc2N1)S(=O)(=O)CCC | inactive |
| CC(=O)Nc1c2c(nn1-c1ccc(C)cc1C)CS(=O)C2 (centres undefined) | inactive |
| CCOC(=O)Cn1c2c(c(-c3ccccc3OC)cc1=O)CCCC2 | inactive |
| CCc1cccc(C)c1NC(=O)COC(=O)CNC(=O)c1cccs1 | inactive |

| SMILES | Potency |
| --- | --- |
| COc1cc(C(=O)N2CCN(C/C=C/c3ccccc3)CC2)cc(OC)c1C | 29.1 µM (active) |
| O=C(NCCc1nnc2ccc(SCC(=O)N3CCOCC3)nn12)c1ccccc1 | inactive |
| CC(C)CC(=O)Nc1nnc(S(=O)(=O)N(C)c2ccc(Cl)cc2)s1 | inactive and 326 nM (active) |
| Cn1cnc(S(=O)(=O)N2C[C@@H](O)COC[C@@H]3O[C@H](CC(=O)NC4CCC4)CC[C@H]32)c1 | inactive |
| O=C(NNC(=O)c1csc(-c2cccnc2)n1)Nc1ccc(Cl)cc1 | inactive |
| N#Cc1nc(COc2ccc(-c3ccccc3)cc2)oc1NCc1cccnc1 | 25.9 µM (active) |
| COc1ccc(C2C(C(C)=O)=C(O)C(=O)N2Cc2cccnc2)cc1 (centres undefined) | inactive |
| Cc1ccc2nc(N(CCN(C)C)C(=O)C3=COCCO3)sc2c1 | inactive |
| O=S(=O)(Nc1cccc(-c2ccc(N3CCOCC3)nn2)c1)c1ccc(Cl)c(Cl)c1 | inactive |
| Cc1cccc(C)c1NC(=O)c1ccc(CN2CCc3ccccc3C2)cc1 | 20.6 µM (active) |
| CC1C(=O)N(Cc2ccccc2)c2ccccc2N1C(=O)c1ccccc1 (centres undefined) | 13 µM (active) |
| O=P(O)(O)OC[C@H](O)CO | inactive |
| O=C1CC[C@H](O)CCN1[C@H](CSc1ccc(Br)cc1)Cc1ccccc1 | 15.8 µM (active) and 16.4 µM (active) |
| CCn1nccc1C(=O)Nc1ccc(S(=O)(=O)NC23CC4CC(CC(C4)C2)C3)cc1 | 16.4 µM (active) |
| C/C(=N\NC(=O)c1cccc(N2CCCC2=O)c1)c1ccc(N)cc1 | inactive |
| O=C1N/C(=C/c2cccs2)C(=O)N1Cc1ccc(F)cc1 | inactive |
| CCN(CCN(C)C)C(=O)c1ccc2nc(C)c(N(C)C(=O)CCc3ccccc3)n2c1 | inactive |
| CC1CCCC(NC(=O)CN2CCN(Cc3ccc(Cl)cc3)C2=O)C1C (centres undefined) | 23.1 µM (active) |
| C/C(=N\NC(=O)c1ccccc1F)c1ccccn1 | 0.517 µM (active) |
| O=C(Nc1sc2c(c1-c1nc3ccccc3[nH]1)CCCC2)C1CC1 | inactive |
| Cc1cc2nc(C(F)(F)F)cc(-c3cccs3)n2n1 | inactive |
| COc1ccc(NC(=O)CN(C)C(=O)CNC(=O)C2CCCCC2)cc1 | inactive |

| SMILES | Potency |
| --- | --- |
| O=C(CCc1nc(CN2CCN(S(=O)(=O)c3ccc(F)cc3)CC2)no1)N1CCCCC1 | inactive |
| COc1ccc(C2NC(=O)C(=O)/C2=C(\O)c2ccc(Cl)cc2)cc1OC (centres undefined) | inactive |
| O=C(CSc1nc2c(c(=O)[nH]1)CN(Cc1ccc3c(c1)OCO3)CC2)Nc1cc(F)ccc1F | inactive |
| C[C@@H]1CN([C@@H](C)CO)C(=O)CCCn2cc(nn2)CO[C@H]1CN(C)S(=O)(=O)c1ccc(-n2cccn2)cc1 | inactive |
| Cc1ccc(C(=O)CS(C)(=O)=O)cc1 | inactive |
| COc1ccc(S(=O)(=O)N2CCN(C)CC2)c(C)c1 | inactive |
| Cc1ccc2cc(C)c(N3CCN(c4ccc(F)cc4)CC3)nc2c1 | inactive |
| CCn1c(CN2C(=O)CSc3ccccc32)n[nH]c1=S | inactive |
| O=C(CC1SC(N2CCOCC2)=NC1=O)Nc1ccccc1F (centres undefined) | inactive |
| CCOc1ccc(N(Cc2ccccc2)C(=O)c2nc(SCC)ncc2Cl)cc1 | 6.51 µM (active) |
| O=Cc1cn(-c2ccccc2)nc1-c1ccccn1 | inactive |
| CCOC(=O)c1ccc(NC(=O)c2c(NCc3cccs3)sc3c2CCCC3)cc1 | 20.6 µM (active) |
| CC(C)c1ccc(NC(=O)NC2CCCCC2)cc1 | 20.6 µM (active) |
| CCCC/C(C)=N/NC(=O)NC1CCCCC1 | inactive |
| CC1CCN(c2ccc(C(=O)Nc3nnc(C4CC4)s3)cc2[N+](=O)[O-])CC1 | inactive |
| COC(=O)C1=C(C)N=C2SC(C)C(=O)N2C1/C=C/c1ccccc1 (centres undefined) | inactive |
| CN(C)C(=S)N=c1ssc(=S)n1Cc1ccco1 | 1.64 µM (active) |
| CCc1cccc(NC(=O)C2CCCN(S(=O)(=O)c3ccc4[nH]c(=O)ccc4c3)C2)c1 (centres undefined) | inactive |
| COc1ccccc1-c1ccnc(-n2ncc(C(=O)NCCc3ccncc3)c2C)n1 | inactive |
| COc1cc(C(=O)N2CCC(c3ccncc3)CC2)cc(OC)c1OC | inactive |
| CC(=O)c1cccc(NC(=S)N2CCCC2)c1 | inactive |
